# Assay outcomes (PubChem BioAssay)
# This is a sample that favours compounds with a hit; in the whole collection about 2.2% have one here.
# APP 5UTR inh – APP translation inhibition; SH-SY5Y APP 5'UTR-luciferase reporter, luminescence; inhibition, % at 2 µM; 190,000 tested, 0.82% active;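 active = inhibition above a set limit, derived from the sample mean plus 3 SD, cut at about 45% in these data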
# BaF3 parental – parental Ba/F3 viability inhibition as JAK2V617F counter-screen; CellTiter-Glo ATP luminescence; inhibition, % at 5.6 µM; 220,000 tested, 1.1% active;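 active = inhibition above a per-campaign cutoff, the mean inhibition of all tested compounds plus 3 SD, cut at about 27% in these data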;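 also: 0% = DMSO wells and 100% = JAK Inhibitor I control wells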
# KLF5 inhibitor – suppresses KLF5 promoter-driven expression | 290,000 tested, 0.23% active | inhibition, % at 5 µM | DLD-1 KLF5 promoter-luciferase reporter, luminescence;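 active = inhibition above a per-plate limit of that plate's mean compound inhibition plus 3 SD, cut at about 60% in these data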;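 also: 0% = DMSO wells and 100% = LY294002 at 200 µM; higher means less KLF5 promoter-driven luciferase light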
# Ba/F3 V617F tox – loss of viability in JAK2V617F-driven Ba/F3 cells | Ba/F3 EpoR-JAK2V617F viability, ATP luminescence | inhibition, % at 5.6 µM | 220,000 tested, 1.1% active | AID 1446;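 active = inhibition above the campaign mean plus 3 SD over all tested compounds, cut at about 24% in these data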;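 also: cytokine-independent growth of Ba/F3 cells driven by EpoR plus mutant JAK2; 0% = DMSO-treated cells and 100% = JAK inhibitor I control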
# aSyn 5UTR inh – MLPCN primary screen, SNCA 5' untranslated region; alpha-synuclein 5'UTR reporter, inhibitor activity; 300,000 tested, 0.82% active; AID 1813; inhibition, % (tested at 7.5 µM); in the data active = inhibition above about 60%;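 also: H4 neuroglioblastoma cells stably carrying SNCA 5'UTR luciferase fusion; 0% = DMSO wells and 100% = positive control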
# IEC-6 cytotox – kills IEC-6 intestinal cells in KLF5 counter-screen | inhibition, % at 5 µM | 290,000 tested, 0.78% active | IEC-6 cytotoxicity, luminescence viability | AID 1825; in the data active = inhibition above about 22%;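 also: 0% = plate median of test compound wells and 100% = cytotoxic reference compound wells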
# Numbers without * were called inactive; · = no result shown.
SMILES,APP 5UTR inh,BaF3 parental,KLF5 inhibitor,Ba/F3 V617F tox,aSyn 5UTR inh,IEC-6 cytotox
N#CC(C#N)=C1C=CC=CN1/C(=C\c1ccccc1Cl)C(=O)c1ccccc1,92*,1,-7,3,·,6
Cc1ccccc1OCc1n(CC(=O)OC2CC(C)CCC2C(C)C)c2ccccc2[n+]1C (stereo unspecified),8,80*,-12,101*,85*,-4
CCOC(=O)c1c2c(n(C)c1C)C(=O)C(=O)c1ccc(Br)cc1-2,-5,-2,-13,-3,110*,4
CNC(=O)COc1ccc(S(=O)(=O)Nc2ccc(C)cc2)cc1,·,-2,-14,0,4,-1
CSc1ccc2c(c1)N(CCC1CCCCN1C)c1ccccc1S2 (stereo unspecified),-1,6,-10,0,110*,·
CC1CCCCC1NC(=O)CN(C)S(=O)(=O)c1cccc2cccnc12 (stereo unspecified),·,1,10,1,20,8
CCOC(=O)Cc1csc(N/N=C\c2ccc(N(C)C)cc2)n1,·,·,21,·,-7,-1
Cc1cc(NC(=O)c2cccc(S(=O)(=O)N3c4ccccc4CC3C)c2)no1 (stereo unspecified),·,1,-40,1,33,1
O=C(N/N=C/c1ccccc1)C(=O)N/N=C/c1ccccc1,·,·,-38,·,-3,-4
CCc1ccc2oc(C(=O)N3CCN(c4ccc(OC)cc4)CC3)cc(=O)c2c1,·,·,-18,·,-5,4
O=C(Nc1ccc(N2CCOCC2)c(Cl)c1)c1ccc([N+](=O)[O-])o1,95*,-5,-18,1,-56,-4
CN1CCc2c(sc3c2C(=O)NC(c2ccc(-c4ccc(Cl)cc4)o2)N3)C1 (stereo unspecified),·,-6,-19,-1,-5,-2
O=C(Cn1ncc(Cl)c(Cl)c1=O)N1CCN(S(=O)(=O)c2ccc3ccccc3c2)CC1,94*,2,-10,1,30,10
CSc1nsc2nc(=O)c(/C=C3\C=Nc4ccccc43)c(N)n12,-21,56*,-55,0,-49,-9
CN(C)S(=O)(=O)c1ccc(NC(=O)N2CCN(c3cccc(C(F)(F)F)c3)CC2)cc1,0,11,24,4,49,4
COc1ccc(CCNC(=O)COc2nncc3ccccc23)cc1,-1,2,3,-2,5,-2
Cc1ccc(C(=O)c2c3ccc([N+](=O)[O-])cc3[n+]([O-])n2CCCN)cc1,·,·,·,·,63*,·
CN1/C(=C\C(=O)COC(=O)c2ccc(O)c(O)c2)C(C)(C)c2ccccc21,17,51*,-14,52*,-2,4
FC(F)(F)c1cc(-c2ccccc2)nc(N2CCCCCC2)n1,-5,3,-4,0,12,4
Cc1ccccc1NNC(N)=S,-22,4,-10,-1,14,0
CCc1cc2c(=O)oc(-c3ccc(F)cc3)nc2s1,·,·,-31,·,-27,-6
CCC(C)N(C(=O)Cn1nnc(-c2ccc(Cl)cc2)n1)C1CCS(=O)(=O)C1 (stereo unspecified),·,·,·,·,17,·
Cc1ccc(S(=O)(=O)N2CCOC2CNC(=O)C(=O)NCCN2CCOCC2)cc1 (stereo unspecified),·,·,-12,·,18,6
CCN(CC)S(=O)(=O)c1ccc(C(=O)OCC(=O)NCCN2C(=O)CSC2=O)cc1,8,3,-3,0,-20,1
COc1ccc(N2CCN(C(=O)c3cc(C)on3)CC2)cc1,·,·,-12,·,-9,2
SMILES,APP 5UTR inh,BaF3 parental,KLF5 inhibitor,Ba/F3 V617F tox,aSyn 5UTR inh,IEC-6 cytotox
O=C(O)/C=C/c1ccc2ccccc2n1,-2,1,-16,-2,-64,-1
O=C(Nc1nc2cc3c(cc2s1)OCO3)c1ccco1,·,-6,-28,5,80*,-2
CCc1nnc(N/N=C/c2c(C)[nH]c3ccccc23)n1N,-17,13,21,19,·,102*
CC(C1CC2CCC1C2)n1c(-c2ccco2)n[nH]c1=S (stereo unspecified),54*,8,-4,-2,10,-3
S=C(Nc1cccc(Cl)c1)N1CCN(Cc2ccccc2)CC1,4,9,-24,1,-46,-3
CCCN1CCC(=O)N([C@H](CSc2ccc(OC)cc2)CC(C)C)CC1,·,·,·,·,-113,·
COc1ccc(-c2cc3c(nn2)-c2ccccc2C3=O)cc1,-45,6,-97,3,98*,-5
O=C(/C=C/c1ccc(F)cc1)NC(=S)Nc1ccccc1,·,·,-42,·,0,-2
CC(=O)c1cn(CC(=O)Nc2c(C)cccc2C)c2ccccc12,13,43*,3,33*,8,6
